Assay [1] can be described thus: ATG_GLI_CIS: Attagene CIS-FACTORIAL HepG2 Assay for human Zinc Finger Protein GLI1 (AID 2282945). As to conditions: HepG2, Attagene cis-factorial reporter mRNA, GLI element; actives raise or lower the signal. Summed up:
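HepG2 cells transiently transfected with cis-promoter multiplexed reporter units report endogenous transcription factor activity. After 24 h chemical exposure, reporter mRNA was quantified by RT-PCR, 6-FAM labelling, HpaI digestion and capillary electrophoresis, with bidirectional fitting against DMSO.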

Assay [2] has as its target Bile acid receptor (Homo sapiens) (UniProt Q96RI1). Description: ATG_IR1_CIS: Attagene CIS-FACTORIAL HepG2 Assay for human Nuclear Receptor Subfamily 1 Group H Member 4 (NR1H4), IR1 submotif (AID 2282946). As to conditions: IR1 reporter transcription, actives raise or lower the signal. Summed up: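 Readout: reporter transcript levels by RT-PCR with fluorescent capillary electrophoresis, from HepG2 cells transiently transfected with multiplexed cis-regulated reporters and dosed 24 h. Gain- or loss-of-signal fitted versus DMSO negative control.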

The nature of assay [3]: ATG_GRE_CIS: Attagene CIS-FACTORIAL HepG2 Assay for human Glucocorticoid Response Elements (GRE) (AID 2282947). As to conditions: HepG2 GRE cis-reporter, Attagene multiplex mRNA; actives raise or lower the signal. Summed up: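 HepG2, transient cis-reporter transfection, 24 h. Reporter mRNA: RT-PCR then CE, fluorescence. Fit both directions vs DMSO.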
The nature of assay [4]: ATG_ISRE_CIS: Attagene CIS-FACTORIAL HepG2 Assay for human Interferon Regulatory Factor 1 (IRF1) binding to an Interferon-Stimulated Response Element (ISRE) (AID 2282948). As to conditions: HepG2 ISRE cis-reporter (Attagene), mRNA transcription readout; actives raise or lower the signal. Summed up:
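Uses HepG2 liver cells transfected with cis-regulated reporters and measures mRNA 24 h post-dosing through RT-PCR, primer-extension labelling and capillary electrophoresis, with DMSO as negative control.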

Assay [5] is described as follows: ATG_M_32_CIS: Attagene CIS-FACTORIAL HepG2 Assay for M32 Transcription Factor (Internal Marker) (AID 2282949).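 Further: background control marker of the multiplexed CIS panel rather than a real target.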 Conditions: HepG2 Attagene cis-factorial M32 reporter, mRNA; actives raise or lower the signal. Summed up:
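Using DMSO as baseline, bidirectional curve fits were applied to reporter mRNA signals. These came from transiently transfected HepG2 cells exposed for 24 h, with RNA analysed by RT-PCR, FAM primer extension, HpaI digestion and CE.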

Assay [6] can be described thus: ATG_M_06_CIS: Attagene CIS-FACTORIAL HepG2 Assay for M06 Transcription Factor (Internal Marker) (AID 2282950). Conditions: HepG2 Attagene CIS-FACTORIAL M06 internal marker reporter; actives raise or lower the signal. Summed up: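 HepG2 cells transiently transfected with cis-regulated multiple reporter transcription units were exposed to chemical for 24 h; reporter mRNA was quantified by RT-PCR, 6-FAM primer labelling, HpaI digestion and capillary electrophoresis, fitted bidirectionally against DMSO.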

Assay [7] has as its target Hypoxia-inducible factor 1-alpha (Homo sapiens) (UniProt Q16665). Description: ATG_HIF1a_CIS: Attagene CIS-FACTORIAL HepG2 Assay for human Hypoxia Inducible Factor 1 (HIF1A) (AID 2282951). As to conditions: HepG2 Attagene cis-factorial HIF1a reporter transcription; actives raise or lower the signal. Summed up:
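In this multiplexed cell assay, HepG2 cells bearing transfected cis reporters are dosed for 24 h and reporter mRNA is read by RT-PCR plus capillary electrophoresis; signal increases and decreases are both scored against DMSO.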

In assay [8] the target is Hepatocyte nuclear factor 6 (Homo sapiens) (UniProt Q9UBC0). Description: ATG_HNF6_CIS: Attagene CIS-FACTORIAL HepG2 Assay for human Hepatocyte Nuclear Factor 6 (HNF6) (AID 2282952). As to conditions: HepG2 Attagene cis-factorial HNF6 reporter transcription; actives raise or lower the signal. Summed up:
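Readout: fluorescent reporter-transcript fragments resolved by capillary electrophoresis after RT-PCR, reflecting endogenous factor activity in transfected HepG2. Exposure 24 h. Gain or loss of signal fitted bidirectionally against DMSO.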

Assay [9] has as its target Heat shock factor protein 1 (Homo sapiens) (UniProt Q00613). Description: ATG_HSE_CIS: Attagene CIS-FACTORIAL HepG2 Assay for human Heat Shock Transcription Factor 1 (HSE) (AID 2282953). As to conditions: HepG2 HSE cis-reporter, Attagene RNA transcription; actives raise or lower the signal. Summed up: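 HepG2 cells transiently transfected with multiple reporter transcription units under cis-regulatory promoter control, measuring endogenous transcription factor activity. After 24 h chemical exposure, reporter mRNA quantified by RT-PCR, fluorescent labelling, HpaI digestion and capillary electrophoresis; bidirectional fit versus DMSO.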

Assay [10] in a line: ATG_MRE_CIS: Attagene CIS-FACTORIAL HepG2 Assay for human Metal Responsive Element (MRE) (AID 2282954). Conditions: HepG2 MRE cis-reporter transcription, Attagene multiplex; actives raise or lower the signal. Summed up: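 Readout: capillary electrophoresis of 6-FAM-labelled, HpaI-digested RT-PCR reporter products. System: HepG2 cells carrying transient multiplexed cis reporters, dosed 24 h. Analysis: bidirectional fit, DMSO baseline.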

Assay [11] in a line: ATG_PBREM_CIS: Attagene CIS-FACTORIAL HepG2 Assay for human Phenobarbital-responsive Enhancer Module (PBREM) (AID 2282955). As to conditions: HepG2 PBREM cis-reporter, Attagene multiplexed transcription; actives raise or lower the signal. Summed up:
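After a 24 h incubation with test chemical, transfected HepG2 cells yield total RNA; reporter-specific RT-PCR products are fluorescently labelled, HpaI-digested and resolved by capillary electrophoresis against ROX size standards.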

A short description of assay [12]: ATG_PXRE_CIS: Attagene CIS-FACTORIAL HepG2 Assay for human Pregnane X Receptor Element (PXRE) (AID 2282957). As to conditions: HepG2 Attagene CIS-FACTORIAL PXRE reporter, mRNA; actives raise or lower the signal. Summed up:
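Read-out: fluorescence of reporter-specific RT-PCR products resolved by capillary electrophoresis, fitted bidirectionally relative to DMSO. Human HepG2 liver cells carried transfected cis-promoter reporter units and were exposed to chemicals for 24 h.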

The nature of assay [13]: ATG_RORE_CIS: Attagene CIS-FACTORIAL HepG2 Assay for human RAR-related Orphan Receptor Element (RORE) (AID 2282959). Conditions: HepG2 Attagene cis-factorial RORE reporter, mRNA; actives raise or lower the signal. Summed up: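 Fluorescence intensity of reporter-specific cDNA fragments, separated by capillary electrophoresis, gives the signal. Source: HepG2 liver cells transiently transfected with cis-element reporters and exposed 24 h; DMSO-normalized bidirectional fit.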

Assay [14] can be described thus: ATG_Sox_CIS: Attagene CIS-FACTORIAL HepG2 Assay for human SRY-box transcription factor (SOX) (AID 2282960). As to conditions: HepG2 Attagene cis-factorial SOX reporter, mRNA; actives raise or lower the signal. Summed up:
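After 24 h of chemical treatment, transfected HepG2 reporter cells are lysed for total RNA. Transcript levels come from RT-PCR with labelled primer extension and capillary electrophoresis, analysed bidirectionally versus DMSO.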

Assay [15] has as its target Transcription factor Sp1 (Homo sapiens) (UniProt P08047). Description: ATG_Sp1_CIS: Attagene CIS-FACTORIAL HepG2 Assay for human Specificity Protein 1 (Sp1) (AID 2282961). Conditions: HepG2 Sp1 cis-reporter transcription, actives raise or lower the signal. Summed up:
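Sp1-driven reporter mRNA, read as capillary electrophoresis fluorescence after RT-PCR, in transiently transfected HepG2 cells dosed for 24 h; signal change in either direction relative to DMSO.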

Assay [16] addresses Signal transducer and activator of transcription 3 (Homo sapiens) (UniProt P40763). Description: ATG_STAT3_CIS: Attagene CIS-FACTORIAL HepG2 Assay for human Signal Transducer and Activator of Transcription 3 (STAT3) (AID 2282963). Conditions: HepG2, Attagene cis-factorial STAT3 reporter transcription; actives raise or lower the signal. Summed up: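 Uses human liver HepG2 transiently carrying cis-regulated reporter transcription units. Following 24 h dosing, reporter mRNA induction was detected by RT-PCR and capillary electrophoresis, analysed bidirectionally versus DMSO.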

Assay [17] can be described thus: ATG_TA_CIS: Attagene CIS-FACTORIAL HepG2 Assay for human TA Basal Promoter (AID 2282964). Conditions: HepG2 Attagene CIS-factorial TA basal promoter reporter; actives raise or lower the signal. Summed up:
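HepG2 cells transiently transfected with multiplexed cis-promoter reporter units, dosed 24 h. Reporter mRNA measured by RT-PCR, 6-FAM labelling, HpaI digestion and capillary electrophoresis; bidirectional fit versus DMSO baseline, serving as background control.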

Assay [18] deals with Paired box protein Pax-6 (Homo sapiens) (UniProt P26367). Description: ATG_Pax6_CIS: Attagene CIS-FACTORIAL HepG2 Assay for human Paired Box 6 (PAX6) (AID 2282956). As to conditions: HepG2 CIS-FACTORIAL PAX6 reporter transcription, RNA readout; actives raise or lower the signal. Summed up:
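DMSO-referenced bidirectional fits of reporter mRNA fluorescence; HepG2 with transient cis-promoter MRTUs, 24 h post-dose, RT-PCR plus capillary electrophoresis detection.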

A short description of assay [19]: ATG_PPRE_CIS: Attagene CIS-FACTORIAL HepG2 Assay for human Peroxisome Proliferator-activated Response Element (PPRE) (AID 2282958). Conditions: HepG2 PPRE cis-element reporter, Attagene transcription factor profiling; actives raise or lower the signal. Summed up:
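Multiplexed reporter transcription units under cis-regulatory promoters were transfected into HepG2 cells to capture endogenous factor activity. A 24 h incubation preceded RNA isolation and fluorescent RT-PCR fragment analysis.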

The nature of assay [20]: ATG_SREBP_CIS: Attagene CIS-FACTORIAL HepG2 Assay for human Sterol Regulatory Element Binding (SREBP) (AID 2282962). Conditions: HepG2 Attagene cis-factorial SREBP reporter, mRNA; actives raise or lower the signal. Summed up:
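In this cis-format assay, HepG2 liver cells express reporters controlled by promoter elements responsive to native transcription factors. Exposure lasts 24 h; reporter mRNA fluorescence from capillary electrophoresis gives the signal, fitted bidirectionally against DMSO.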

“And” between values parts separate entries of the source, which are not always exact repeats. Equal entries are not always repeated. Some compounds were tested as several samples or in several runs, with calls that do not always agree. The source made the active and inactive calls. How the source made its calls: active means hit-call score of the fitted dose curve at least 0.9, where 1 is the maximum; inactive means score below 0.9.

The record followed here is PubChem BioAssay (EPA / NIEHS).

Sequence of Hepatocyte nuclear factor 6 (Homo sapiens) (Q9UBC0 whole entry, looked up, the tested form may be a part): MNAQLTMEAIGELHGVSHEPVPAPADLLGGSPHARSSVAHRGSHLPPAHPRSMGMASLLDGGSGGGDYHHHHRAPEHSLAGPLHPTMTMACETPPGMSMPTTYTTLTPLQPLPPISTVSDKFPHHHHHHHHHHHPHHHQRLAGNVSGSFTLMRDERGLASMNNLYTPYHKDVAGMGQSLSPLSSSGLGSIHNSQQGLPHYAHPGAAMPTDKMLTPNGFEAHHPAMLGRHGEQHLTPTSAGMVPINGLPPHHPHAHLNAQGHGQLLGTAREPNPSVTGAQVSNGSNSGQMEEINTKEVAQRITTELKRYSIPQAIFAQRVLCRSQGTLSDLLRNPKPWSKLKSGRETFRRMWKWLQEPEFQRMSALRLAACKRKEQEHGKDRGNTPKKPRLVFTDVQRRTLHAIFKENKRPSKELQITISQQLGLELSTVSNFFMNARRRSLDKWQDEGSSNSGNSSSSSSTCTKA
Sequence of Hypoxia-inducible factor 1-alpha (Homo sapiens) (Q16665 whole entry, looked up): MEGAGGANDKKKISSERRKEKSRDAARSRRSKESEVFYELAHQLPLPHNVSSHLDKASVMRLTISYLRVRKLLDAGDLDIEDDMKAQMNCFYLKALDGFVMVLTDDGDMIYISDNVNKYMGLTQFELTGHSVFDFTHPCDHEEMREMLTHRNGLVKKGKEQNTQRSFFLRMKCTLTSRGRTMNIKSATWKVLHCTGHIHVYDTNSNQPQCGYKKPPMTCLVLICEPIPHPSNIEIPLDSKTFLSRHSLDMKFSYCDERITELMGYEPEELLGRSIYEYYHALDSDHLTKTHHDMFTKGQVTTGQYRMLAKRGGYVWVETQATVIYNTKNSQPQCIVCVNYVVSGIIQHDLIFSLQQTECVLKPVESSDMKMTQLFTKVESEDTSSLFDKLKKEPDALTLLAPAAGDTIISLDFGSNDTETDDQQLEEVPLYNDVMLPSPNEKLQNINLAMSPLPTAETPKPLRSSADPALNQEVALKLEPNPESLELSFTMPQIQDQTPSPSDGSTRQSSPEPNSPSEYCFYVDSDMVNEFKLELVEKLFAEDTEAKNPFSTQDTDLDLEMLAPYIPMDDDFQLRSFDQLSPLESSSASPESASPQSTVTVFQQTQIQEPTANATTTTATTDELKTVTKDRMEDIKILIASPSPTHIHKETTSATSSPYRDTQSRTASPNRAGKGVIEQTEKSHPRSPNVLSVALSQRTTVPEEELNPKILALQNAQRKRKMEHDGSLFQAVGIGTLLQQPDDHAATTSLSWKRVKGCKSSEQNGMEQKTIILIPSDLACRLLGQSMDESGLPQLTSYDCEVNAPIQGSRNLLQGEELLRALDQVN
Sequence of Heat shock factor protein 1 (Homo sapiens) (Q00613 whole entry, looked up): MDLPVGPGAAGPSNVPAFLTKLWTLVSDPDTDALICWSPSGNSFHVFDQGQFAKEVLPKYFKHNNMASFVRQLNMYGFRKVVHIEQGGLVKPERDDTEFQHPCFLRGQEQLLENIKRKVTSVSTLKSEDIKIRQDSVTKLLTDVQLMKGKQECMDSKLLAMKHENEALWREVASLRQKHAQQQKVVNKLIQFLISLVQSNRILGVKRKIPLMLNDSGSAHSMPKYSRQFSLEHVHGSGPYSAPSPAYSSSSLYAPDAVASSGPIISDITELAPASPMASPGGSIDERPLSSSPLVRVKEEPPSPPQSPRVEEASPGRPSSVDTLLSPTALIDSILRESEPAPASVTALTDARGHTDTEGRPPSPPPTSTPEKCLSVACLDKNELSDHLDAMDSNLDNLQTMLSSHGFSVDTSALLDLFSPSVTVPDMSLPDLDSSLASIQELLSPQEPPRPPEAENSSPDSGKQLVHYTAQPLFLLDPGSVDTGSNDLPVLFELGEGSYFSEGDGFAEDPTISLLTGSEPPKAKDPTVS
Sequence of Transcription factor Sp1 (Homo sapiens) (P08047 whole entry, looked up): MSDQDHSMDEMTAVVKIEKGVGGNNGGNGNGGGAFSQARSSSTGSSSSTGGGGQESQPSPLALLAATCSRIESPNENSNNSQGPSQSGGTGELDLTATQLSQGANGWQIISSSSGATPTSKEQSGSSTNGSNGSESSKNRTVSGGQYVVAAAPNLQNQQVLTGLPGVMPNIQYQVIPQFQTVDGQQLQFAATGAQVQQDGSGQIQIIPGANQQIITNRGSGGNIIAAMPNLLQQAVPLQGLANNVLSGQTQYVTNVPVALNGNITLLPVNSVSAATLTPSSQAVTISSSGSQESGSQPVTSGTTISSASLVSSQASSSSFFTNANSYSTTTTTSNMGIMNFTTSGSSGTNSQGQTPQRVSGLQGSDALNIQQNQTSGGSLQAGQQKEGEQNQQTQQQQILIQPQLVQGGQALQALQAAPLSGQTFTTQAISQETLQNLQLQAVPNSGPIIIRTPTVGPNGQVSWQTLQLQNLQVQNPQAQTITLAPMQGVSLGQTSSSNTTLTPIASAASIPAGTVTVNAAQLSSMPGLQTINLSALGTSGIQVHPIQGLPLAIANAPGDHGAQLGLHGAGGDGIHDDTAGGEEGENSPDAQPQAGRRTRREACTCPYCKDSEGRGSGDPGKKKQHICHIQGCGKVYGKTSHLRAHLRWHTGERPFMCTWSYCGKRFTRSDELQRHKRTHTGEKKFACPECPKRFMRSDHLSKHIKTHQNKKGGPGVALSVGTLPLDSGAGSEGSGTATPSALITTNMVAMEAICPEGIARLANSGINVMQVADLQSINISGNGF
Sequence of Signal transducer and activator of transcription 3 (Homo sapiens) (P40763 whole entry, looked up): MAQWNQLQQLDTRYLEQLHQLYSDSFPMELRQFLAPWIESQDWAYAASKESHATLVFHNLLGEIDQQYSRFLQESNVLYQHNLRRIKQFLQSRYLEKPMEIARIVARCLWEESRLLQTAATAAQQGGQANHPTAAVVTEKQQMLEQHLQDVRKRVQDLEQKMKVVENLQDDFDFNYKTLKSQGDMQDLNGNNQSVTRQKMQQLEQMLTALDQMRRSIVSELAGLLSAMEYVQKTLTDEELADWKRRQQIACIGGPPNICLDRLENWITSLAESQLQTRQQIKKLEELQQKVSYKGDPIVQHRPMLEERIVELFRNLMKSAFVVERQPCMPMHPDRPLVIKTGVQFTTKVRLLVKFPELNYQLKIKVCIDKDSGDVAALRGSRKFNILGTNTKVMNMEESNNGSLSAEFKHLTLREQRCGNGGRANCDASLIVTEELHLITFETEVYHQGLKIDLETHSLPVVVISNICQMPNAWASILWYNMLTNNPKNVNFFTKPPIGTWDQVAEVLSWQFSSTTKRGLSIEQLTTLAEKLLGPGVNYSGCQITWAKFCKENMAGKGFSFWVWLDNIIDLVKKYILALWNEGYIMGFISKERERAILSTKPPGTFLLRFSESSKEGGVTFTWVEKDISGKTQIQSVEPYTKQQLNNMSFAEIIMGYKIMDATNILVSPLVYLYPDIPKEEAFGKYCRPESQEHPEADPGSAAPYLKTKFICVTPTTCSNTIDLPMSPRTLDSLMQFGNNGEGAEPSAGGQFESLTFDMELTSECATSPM
Sequence of Paired box protein Pax-6 (Homo sapiens) (P26367 whole entry, looked up): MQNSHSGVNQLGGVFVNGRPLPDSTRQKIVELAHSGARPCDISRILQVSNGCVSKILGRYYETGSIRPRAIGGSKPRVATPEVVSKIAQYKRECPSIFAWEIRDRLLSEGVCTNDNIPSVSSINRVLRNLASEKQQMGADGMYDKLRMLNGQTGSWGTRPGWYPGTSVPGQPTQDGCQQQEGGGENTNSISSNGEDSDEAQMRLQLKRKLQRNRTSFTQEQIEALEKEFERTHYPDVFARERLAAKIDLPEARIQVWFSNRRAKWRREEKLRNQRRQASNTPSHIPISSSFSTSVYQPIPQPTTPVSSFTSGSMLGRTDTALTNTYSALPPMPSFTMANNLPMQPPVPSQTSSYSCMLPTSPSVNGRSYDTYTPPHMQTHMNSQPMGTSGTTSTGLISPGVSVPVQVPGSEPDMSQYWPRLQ
Sequence of Bile acid receptor (Homo sapiens) (Q96RI1 whole entry, looked up): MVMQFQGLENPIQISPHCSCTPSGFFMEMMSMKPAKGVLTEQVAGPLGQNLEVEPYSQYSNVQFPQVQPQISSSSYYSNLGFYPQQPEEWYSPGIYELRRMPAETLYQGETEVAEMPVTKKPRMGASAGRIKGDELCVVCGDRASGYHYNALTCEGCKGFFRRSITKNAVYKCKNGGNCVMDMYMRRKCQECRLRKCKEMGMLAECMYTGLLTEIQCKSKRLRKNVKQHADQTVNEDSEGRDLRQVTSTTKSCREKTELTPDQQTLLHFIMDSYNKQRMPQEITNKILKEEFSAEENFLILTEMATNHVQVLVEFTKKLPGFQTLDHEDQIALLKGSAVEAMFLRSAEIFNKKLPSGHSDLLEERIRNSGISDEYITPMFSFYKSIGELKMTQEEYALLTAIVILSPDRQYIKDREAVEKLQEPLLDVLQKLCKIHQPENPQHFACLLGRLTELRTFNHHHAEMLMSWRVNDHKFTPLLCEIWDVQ

For orientation: AC50 means the concentration at which the activity in the assay is half-maximal. As for `CC1=CC(C)C(C=O)C(C)C1` (stereo not given) (tested in a mixture with another compound), the compound was called inactive in [1], in assay [2], in assay [3], in assay [4], in assay [5] and in assay [6]. Further, the call in [7], in assay [8], in [9], in assay [10], in assay [11] and in assay [13] was inactive. The compound was called inactive in assay [14], in assay [15], in assay [16] and in [17]. Moreover, the half-maximal activity concentration (AC50) in assay [12] is 15.9 µM (active).
Regarding `C#C[C@]1(O)CC[C@H]2[C@@H]3CCc4cc(O)ccc4[C@H]3CC[C@@]21C`, the half-maximal activity concentration (AC50) in assay [1] is 98.4 µM (active) and 72.2 µM (active) and 62.4 µM (active); in [3], 159 µM (active); in [5], 161 µM (active); in [7], 49 µM (active) and 67.4 µM (active); in assay [8] it was 58.1 µM (active) and 100 µM (active); in [9], 59.2 µM (active) [middle of 4 runs]. Further, the AC50 in assay [10] is 52.1 µM (active) [middle of 4 runs]; in assay [12], 3.19 µM (active) [middle of 4 runs]; in assay [13], 67.3 µM (active) and 60.7 µM (active) and 26.4 µM (active); in [14], 130 µM (active) and 54.9 µM (active); in assay [15], 169 µM (active) and 44.8 µM (active); in assay [16], 68 µM (active) and 155 µM (active). Besides, the AC50 in assay [17] was 132 µM (active). Also, the outcome in [1], in assay [3], in assay [5], in assay [6], in assay [7] and in [8] was inactive. Moreover, the compound was called inactive in [9], in assay [10], in assay [18], in [12], in assay [19] and in assay [13]. Moreover, the result in [14], in assay [15], in [16] and in assay [17] was inactive.
On to `CCOCC(C)O` (stereo not given), for which the result in assay [1], in [2], in assay [3], in assay [4], in assay [5] and in assay [6] was inactive. Also, the compound was classed as inactive in assay [7], in assay [8], in assay [9], in [10], in [18] and in assay [19]. In addition, the outcome in assay [13], in assay [14], in [15], in [20], in [16] and in assay [17] was inactive. Besides, the half-maximal activity concentration (AC50) in [12] is 45.3 µM (active).
